Assay outcomes from PubChem.
Cardio protect: modulators protecting cardiomyocytes from myocardial damage; H9c2 cardiomyocytes, H2O2 injury protection, ATPLite, 2 h; protection from H2O2 cell death, % at 20 µM; 360,000 compounds, 0.63% hits;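 active = compounds giving at least 50% protection of heart cells from peroxide-induced death in the single-dose screen, raw or plate-pattern-corrected value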;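 note: 0% = DMSO wells with peroxide and 100% = DMSO wells without peroxide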
Efflux pump mplx: blocks antifungal efflux pumps in multiplex yeast assay; AID 485275; S. cerevisiae Candida pump triplex, Nile Red efflux; 330,000 compounds, 0.44% hits; inhibition, % at 10 µM;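 active = plate passing quality check with inhibition over a set limit, or well fluorescence over plate mean plus 4 SD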;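 note: Nile Red retained in pooled yeast measured as flow cytometry median fluorescence; 0% = buffer negative control and 100% = Enniatin B positive control; higher means more Nile Red kept so more efflux inhibition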
Calb FLC: affects C. albicans growth with fluconazole. growth inhibition, % (concentration not given with the values). AID 1979. 300,000 compounds, 0.57% hits. C. albicans CaCi-2 (fluconazole-resistant clinical isolate) + fluconazole, Alamar Blue growth, 48 h;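 active = growth inhibition above about 58% in most replicates, limit read from the data, passing the limit was not always enough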;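 note: all wells also contain fluconazole at 8 µg/ml as a sub-toxic cotreatment; 0% = median of DMSO wells and 100% = median of geldanamycin control wells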
KCC2 mod: KCC2 (human) Cl- transport modulation; Q9H2X9; KCC2 cells, thallium flux FluoZin-2 fluorescence; B-score of Tl+ flux slope (higher = more flux/activation; lower = inhibition) at 10 µM; 190,000 compounds, 2.2% hits; AID 1456;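 active = thallium flux slope and its plate-corrected score both differing from the plate sample mean at a set confidence after two filtering rounds, in either direction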;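 note: slope of fluorescence scaled to starting intensity during 10 to 20 s after thallium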
Target sequence (Q9H2X9 whole entry, looked up): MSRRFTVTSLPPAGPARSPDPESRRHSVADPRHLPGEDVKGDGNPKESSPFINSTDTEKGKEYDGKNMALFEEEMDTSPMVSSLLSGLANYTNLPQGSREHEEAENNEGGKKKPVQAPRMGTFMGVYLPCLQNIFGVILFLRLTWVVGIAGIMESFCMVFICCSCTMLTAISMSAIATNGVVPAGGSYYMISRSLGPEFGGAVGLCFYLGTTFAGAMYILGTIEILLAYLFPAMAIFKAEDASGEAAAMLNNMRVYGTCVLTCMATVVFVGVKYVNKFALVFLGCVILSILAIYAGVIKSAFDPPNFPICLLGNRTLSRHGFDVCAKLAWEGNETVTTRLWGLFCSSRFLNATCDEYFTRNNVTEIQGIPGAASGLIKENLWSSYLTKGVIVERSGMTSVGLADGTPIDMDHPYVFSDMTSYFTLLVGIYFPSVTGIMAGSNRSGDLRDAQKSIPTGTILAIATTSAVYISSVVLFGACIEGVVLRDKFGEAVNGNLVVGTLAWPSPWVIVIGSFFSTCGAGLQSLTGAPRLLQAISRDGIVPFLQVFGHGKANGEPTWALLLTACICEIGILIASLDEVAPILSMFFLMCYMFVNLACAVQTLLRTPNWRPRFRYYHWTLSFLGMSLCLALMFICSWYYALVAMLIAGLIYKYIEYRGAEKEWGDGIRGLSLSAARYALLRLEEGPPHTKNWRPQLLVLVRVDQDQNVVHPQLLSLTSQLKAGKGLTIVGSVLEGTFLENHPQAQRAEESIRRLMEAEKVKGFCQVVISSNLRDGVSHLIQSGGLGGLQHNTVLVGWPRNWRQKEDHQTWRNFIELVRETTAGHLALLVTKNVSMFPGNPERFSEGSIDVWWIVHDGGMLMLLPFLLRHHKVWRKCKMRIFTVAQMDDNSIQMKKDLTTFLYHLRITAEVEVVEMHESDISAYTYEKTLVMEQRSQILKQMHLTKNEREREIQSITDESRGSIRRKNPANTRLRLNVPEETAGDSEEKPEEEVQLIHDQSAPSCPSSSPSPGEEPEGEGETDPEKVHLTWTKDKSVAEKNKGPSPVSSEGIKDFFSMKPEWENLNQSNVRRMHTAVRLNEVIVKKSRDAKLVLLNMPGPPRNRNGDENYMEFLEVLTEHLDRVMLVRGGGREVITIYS
PHOSPHO1 inh: PHOSPHO1 (human) inhibition; inhibition, % at 13.3 µM; 290,000 compounds, 1.1% hits; Q8TCT1; recombinant PHOSPHO1, absorbance phosphatase assay; AID 1565; in the data active = inhibition above about 60%
Active calls of the source: *; . = no result given. Compounds with a hit are over-represented: about 3.3% of the library has one in this group of screens.

SMILES | Cardio protect | Efflux pump mplx | Calb FLC | KCC2 mod | PHOSPHO1 inh
COC(=O)N/N=C/c1ccc(-c2cc(Cl)ccc2Cl)o1 | -4 | 1 | -3 | 0.088 | 7
CCn1c(N2CCN(CC(=O)c3c[nH]c4ccccc34)CC2)nc2c1c(=O)[nH]c(=O)n2C | 27 | 0 | 1 | . | 74*
CCCc1nc2ccc(C)cn2c1Cc1ccsc1 | -2 | . | . | . | .
CC(=O)Nc1ccc(NC(=O)CN(c2ccc([N+](=O)[O-])cc2)S(=O)(=O)c2ccccc2)cc1 | 14 | 0 | -1 | . | 67*
O=C(NC(=S)Nc1sc2c(c1C(=O)O)CCCC2)c1ccccc1 | 9 | 0 | 7 | . | 19
CN(C)C(CNc1ncnc2sccc12)c1cccs1 (configuration not stated) | 6 | 0 | 5 | 1.1 | 15
COc1ccc2nccnc2c1[N+](=O)[O-] | 2 | 0 | 17 | 0.11 | 27
Cc1ccc(-c2nnc(SCC(=O)N3CCOCC3)nc2-c2ccc(C)cc2)cc1 | 29 | 0 | 0 | -0.042 | 68*
CC(C)c1nc(C(N)=O)c2[nH]c(=O)n(-c3ccc(F)cc3)c2n1 | 15 | -1 | 9 | . | -47
O=C(N/N=C/c1ccc(O)c(O)c1O)/C(=C/c1ccc([N+](=O)[O-])cc1)NC(=O)c1ccccc1 | 61* | 0 | 104* | -0.95 | 12
CCOC(=O)c1c(C)nn(-c2ccc(NC(=O)CSCC(=O)O)cc2)c1C | -2 | 0 | -3 | -0.069 | 33
COc1cc(/C=C2/C(=O)NN(c3ccc(Cl)cc3)C2=O)cc(OC)c1O | 7 | 0 | 90* | . | 38
COc1ccc(OC)c(NC(=O)CCN2CCN(C/C=C/c3ccccc3)CC2)c1 | 1 | 0 | -7 | . | 34
Cc1ccc(OCC(=O)Nc2nc(C)c(Cl)cc2Cl)c([N+](=O)[O-])n1 | 0 | 0 | . | . | .
CN1CCN(S(=O)(=O)c2cccc(C(=O)N(Cc3nnc(-c4ccccc4Cl)o3)C3CC3)c2)CC1 | -7 | 2 | -2 | . | 23
C[C@H](CO)N1C[C@H](C)[C@@H](CN(C)C(=O)Nc2ccc3c(c2)OCO3)Oc2c(NC(=O)Nc3ccccc3)cccc2C1=O | 12 | 0 | . | . | .
COc1cc2c(cc1OC)CN(c1nc(-c3cccnc3)nc3ccccc13)CC2 | 58* | 0 | 7 | -1.8 | 9
N#C/C(=C\c1ccc(O)c(O)c1)C(=O)NCCc1ccccc1 | 77* | 0 | . | . | .
CC12CCC(=O)N1C(C(=O)Nc1nnc(SCc3ccc(F)cc3)s1)CS2 (configuration not stated) | -1 | 0 | 5 | . | 1
O=C1C=CC(=Nc2ccc3c(c2)Cc2ccccc2-3)O1 | -5 | . | . | . | .
CC(=O)Nc1cc(-c2ccc(C(=O)N3CCOCC3)cc2)cn2c(-c3ccc(C(C)=O)cc3)cnc12 | 76* | . | . | . | .
O=C(Nc1nc(-c2ccccn2)cs1)c1ccc([N+](=O)[O-])o1 | 40 | 0 | 3 | 0.31 | 93*
CC1=CC2=C(OC1N(C)C)c1cccc3cccc(c13)C2=O (configuration not stated) | 45 | 0 | 96* | 0.017 | -36
Cc1ccccc1NC(=O)CSc1ccc(-c2cccnc2)nn1 | 4 | 0 | 0 | . | 34
O=C1CN(C(=O)COC(=O)[C@@H]2CCCN2S(=O)(=O)c2ccc(Cl)cc2)c2ccccc2N1 | 3 | 0 | . | . | .
SMILES | Cardio protect | Efflux pump mplx | Calb FLC | KCC2 mod | PHOSPHO1 inh
N#C/C=C1/NC(=O)c2ccccc2S1 | 21 | 0 | -5 | 19* | -25
COc1cc(/C=C2/C(=O)NN(c3ccccc3)C2=O)cc(Br)c1O | 5 | 0 | -17 | . | 44
Cc1onc(-c2c(Cl)cccc2Cl)c1C(=O)Nc1nccs1 | 4 | 0 | 14 | . | 26
CC(C)(C)S(=O)(=O)N1C[C@@H]2CC/C=C\C/C(c3ccccc3)=C\2[C@H]1CCO | -2 | . | . | . | .
Cc1cccc(NC(=O)Cn2c(O)c(N=NC(=O)c3ccncc3)c3ccccc32)c1 | 4 | 0 | 5 | 0.24 | 16
COc1ccccc1Nc1cc2cc(Br)ccc2c(=O)[nH]1 | 0 | 0 | -5 | . | .
COC(=O)C(C)(C)ONC(=O)Nc1ccc([N+](=O)[O-])cc1 | -2 | 0 | -2 | 0.06 | 61*
CCSCCOC(=O)C1=C(C)N(C)C(=O)NC1c1cc(OC)ccc1OC (configuration not stated) | -2 | 0 | 1 | 4.2* | 1
Oc1ccc(N2CCN(c3ncnc4sc(-c5ccccc5)cc34)CC2)cc1 | -1 | . | 100* | -0.16 | 4
Cc1nnc2n(-c3ccccc3)c(=O)c3c4c(sc3n12)COC(C(C)C)C4 (configuration not stated) | 13 | 0 | 4 | 0.66 | -9
CC(=O)N1CCc2cc(S(=O)(=O)NC(C(=O)NC(C)c3ccccc3)C(C)C)ccc21 (configuration not stated) | 8 | 0 | -12 | . | 33
O=C(Nc1ncc([N+](=O)[O-])s1)c1cccs1 | -34 | 0 | 108* | . | 15
COc1cccc(/C=C2\SC(=O)NC2=O)c1OCc1ccc(C(=O)O)cc1 | 8 | 0 | -3 | -0.19 | 17
C=CCn1c(-c2cccc(Cl)c2)n[nH]c1=S | -5 | 0 | 17 | 0.035 | 98*
CC(=O)Nc1cc(-c2ccccc2)cn2c(-c3cccc(C(C)=O)c3)cnc12 | 51* | . | . | . | .
C#CCOCCOCCOCCNc1nc(N2CCN(C(=O)CCCCCCCCCCNC(=O)[C@H]([C@@H](C)CC)n3cc(CCCCN=C(N)N)nn3)CC2)nc(N2CCN(C(=O)CCCCCCCCCCNC(=O)[C@H](CCCN=C(N)N)n3cc(C[C@@H](C)CC)nn3)CC2)n1 | . | 6.2* | . | . | .
Cc1ccc(N2CC(C)Cn3c2nc2c3c(=O)[nH]c(=O)n2C)cc1C (configuration not stated) | -2 | 0 | -13 | . | 37
CCOC(=O)CCc1c(C)c2ccc(OCC(=O)N3CCOCC3)c(C)c2oc1=O | 1 | 0 | -9 | . | 62*
COc1cccc([C@@H]2Oc3ccc(OC)cc3C(=O)[C@H]2OC(=O)Nc2cc(OC)c(OC)c(OC)c2)c1 | . | 0 | . | 0.17 | 18
CC(CC(=O)O)CC(=O)Nc1cc([N+](=O)[O-])ccc1O (configuration not stated) | 9 | 0 | -11 | 0.11 | -13
O=C(CCCc1ccccc1)N=C1SC2CS(=O)(=O)CC2N1c1ccccc1 (configuration not stated) | -1 | 0 | 4 | . | -50
CCCc1nc2oc3c(NCCN(C)C)ncnc3c2c2c1CCCC2 | -15 | 0 | 8 | -1.2 | 19
CC(=NCc1ccncc1)C1=C(O)c2ccccc2C1=O | . | . | . | . | 64*
O=S(=O)(c1ccc(Cl)cc1)N1CCN(Cc2ccc(O)c3ncccc23)CC1 | 30 | 0 | 95* | -0.37 | -161
COc1cccc(C(=O)N2CCN(C(=O)c3cccc(F)c3)CC2)c1 | 0 | 0 | 8 | 0.019 | -10
Cc1cccc(-c2nc3c(c(SCC(=O)N4CCOCC4)n2)Cc2c(CO)cnc(C)c2O3)c1 | 51* | 0 | -3 | . | 40
CCn1c2ccccc2c2cc(/C=N/n3cn[nH]c3=S)ccc21 | -1 | 0 | -12 | 23* | 28
O=C(CSc1nccc(=O)[nH]1)Nc1cccc(S(=O)(=O)N2CCOCC2)c1 | 11 | 0 | -9 | -0.069 | -13
c1ccc(CC2CCN(c3ncnc4sccc34)CC2)cc1 | -34 | . | 97* | -2.8 | 20
